Bioassay records: PubChem BioAssay, National Center for Advancing Translational Sciences (NCATS)
Rows were chosen to be rich in hits. Some 11% of all compounds tested hit in one or more screens of this group.
HCV inh: qHTS Assay for Inhibitors of Hepatitis C Virus (HCV); Huh7.5.1 HCVcc-Cre infection, luciferase reporter, 44 h; Potency, µM (series often up to 41.8 µM), usual class: inhibitors; actives 3.4% (n = 340,000)
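After 44 h co-culture of compound, cells and HCVcc-Cre (~0.5 moi), substrate is added for 15 min at room temperature and luciferase measured over 15 sec. Cells were seeded at 1,000/well and pre-cultured 4 h.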
Pf growth 96h: Primary qHTS for delayed death inhibitors of the malarial parasite plastid, 96 hour incubation; Potency, µM (titrated, usually from 28.7 µM), actives largely listed as inhibitors; AID 504834, 2011; actives 6.9% (n = 320,000); P. falciparum luciferase reporter growth, 96 h
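Erythrocytes infected with luciferase-expressing P. falciparum were dispensed at 2% hematocrit and 0.05% parasitemia (final), then incubated with compounds 96 hours at 37 C in 5% CO2. Luminescence after detection reagent addition reported growth.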
Vaccinia Venus: qHTS for Stage-Specific Inhibitors of Vaccinia Orthopoxvirus: Venus Reporter Primary qHTS | Vaccinia virus Venus reporter expression, fluorescence | Potency, µM (series often up to 36.5 µM), actives largely listed as inhibitors | actives 0.46% (n = 330,000); calls by dose curve; tested in A549 cells; also: nearly all actives have a fitted effect of over 30% in size
NS1 inh: qHTS Assay for Inhibitors of Influenza NS1 Protein Function | Potency, µM (series often up to 46.1 µM) | actives 0.4% (n = 270,000) | AID 2326, 2010; calls by dose curve; also: actives are rising curves; nearly all actives have a fitted effect of over 50% in size
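Recovery from NS1-induced slow growth read by OD600 in budding yeast switched to galactose assay medium (pH 6.0, -URA) at 1:100 dilution. Compound 23 nl per well; the matching strain lacking NS1 serves as control.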
Vaccinia mCherry: qHTS for Stage-Specific Inhibitors of Vaccinia Orthopoxvirus: mCherry Reporter Primary qHTS; Potency, µM (highest dose often 36.5 µM), most hits filed as inhibitors; AID 720579, 2013; Vaccinia virus mCherry reporter infection, fluorescence; actives 0.63% (n = 310,000); calls by dose curve; tested in A549 cells; also: nearly all actives have a fitted effect of over 35% in size
Pf growth 48h: Primary qHTS for delayed death inhibitors of the malarial parasite plastid, 48 hour incubation | Potency, µM (titrated, usually from 28.7 µM), usual class: inhibitors | P. falciparum luciferase growth in erythrocytes, 48 h | AID 504832, 2011 | actives 5.9% (n = 310,000)
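Firefly luciferase activity from engineered P. falciparum reports growth; inhibitors lower the luminescent signal. Cultures contained 2% hematocrit erythrocytes at 0.1% final parasitemia.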
Hits are given with their value. Unless noted, calls follow the shape of the dose curve; as a rule, active = well fitted inhibition curve with a large enough effect; inconclusive = small, poorly fitted or top-dose-only effect, or another doubt; inactive = no such curve, though single readings can be large or run the other way.

Results for Cc1ccc(-c2nnn(CCC(=O)Nc3ccc4c(c3)OCO4)n2)cc1 ?
HCV inh: inactive; Vaccinia Venus: inactive; NS1 inh: inactive; Vaccinia mCherry: inactive; Pf growth 48h: inactive

What do the screens show for `Cc1ccc(-c2nnc(-c3ccccc3)o2)cc1`?
HCV inh: inactive; Pf growth 96h: inconclusive; Vaccinia Venus: inactive; NS1 inh: inactive; Vaccinia mCherry: inactive; Pf growth 48h: inactive

What do the screens show for `Cn1c(=O)c2c(nc(NC3CCCCC3)n2CC(O)COc2ccccc2)n(C)c1=O` (configuration not stated)?
HCV inh: inactive; Pf growth 96h: inactive; Vaccinia Venus: inactive; NS1 inh: inactive; Vaccinia mCherry: inactive; Pf growth 48h: 10µM

How did CCOc1ccc(S(=O)(=O)N(CC)CC)cc1NS(=O)(=O)c1ccc(F)c(F)c1F do in these assays?
HCV inh: inactive; Pf growth 96h: inactive; Vaccinia Venus: 4.47µM; NS1 inh: inactive; Vaccinia mCherry: 3.98µM; Pf growth 48h: inactive

How did COc1cccc(NC(=O)CN(C)C(=O)c2cccc(S(=O)(=O)Nc3ccccc3OC)c2)c1 do in these assays?
HCV inh: inactive; Pf growth 96h: inconclusive; Vaccinia Venus: inactive; Vaccinia mCherry: inactive; Pf growth 48h: 13µM

How did Cc1cccc(NC(=O)N2C[C@H]3C[C@@H](C2)c2cccc(=O)n2C3)c1 do in these assays?
HCV inh: inactive; Pf growth 96h: inactive; Vaccinia Venus: inactive; NS1 inh: inactive; Vaccinia mCherry: inactive; Pf growth 48h: inactive

What do the screens show for `CC(C)(C)OC(=O)NCCCCCNC(=O)c1[nH]cnc1C(=O)Nc1ccon1`?
HCV inh: inactive; Pf growth 96h: 5.22µM; Vaccinia Venus: inactive; Vaccinia mCherry: inactive; Pf growth 48h: inconclusive

Results for N#CCC(=O)NCCCc1ccccc1 ?
HCV inh: inactive; Pf growth 96h: inactive; Vaccinia Venus: inactive; NS1 inh: inactive; Vaccinia mCherry: inactive; Pf growth 48h: inactive

Results for COc1ccc(C(=O)C2CCCN(C(=O)CCc3scnc3C)C2)c(C)c1 (configuration not stated) ?
HCV inh: inconclusive; Pf growth 96h: inactive; Vaccinia Venus: inactive; NS1 inh: inactive; Vaccinia mCherry: inactive; Pf growth 48h: 2.33µM

How did CCOC(=O)C1=CCC2c3c(c4ccccc4n3C)C(=O)C1N2C(=O)OC(C)(C)C (configuration not stated) do in these assays?
HCV inh: inactive; Pf growth 96h: inconclusive; Vaccinia Venus: inactive; Vaccinia mCherry: inactive; Pf growth 48h: 8.28µM

How did CC(C)CCN(C(=O)c1ccncc1)c1c(N)n(Cc2ccccc2)c(=O)[nH]c1=O do in these assays?
HCV inh: inactive; Pf growth 96h: inactive; Pf growth 48h: inconclusive

Results for COc1ccc(-n2c(C)nc(=O)c(-c3ccccc3)c2C)cc1 ?
HCV inh: inactive; Pf growth 96h: 9.3µM; Vaccinia Venus: inactive; NS1 inh: inactive; Vaccinia mCherry: inactive; Pf growth 48h: inactive

Results for C#Cc1cccc(NC(=O)Cc2cccs2)c1 ?
HCV inh: inactive; Pf growth 96h: inactive; Vaccinia Venus: inconclusive; NS1 inh: inactive; Vaccinia mCherry: inactive; Pf growth 48h: inactive

How did N#C/C(=C/c1cn(-c2ccccc2)nc1-c1cccc(OCc2ccccc2)c1)C(=O)NCCCn1ccnc1 do in these assays?
HCV inh: inconclusive; Pf growth 96h: 2.1µM; Vaccinia Venus: inconclusive; NS1 inh: inconclusive; Vaccinia mCherry: inactive; Pf growth 48h: 4.7µM

How did COc1ccc(Cn2c(-c3ccc(Br)cc3)c[n+]3ccccc23)cc1 do in these assays?
HCV inh: inactive; Pf growth 96h: 0.13µM; NS1 inh: inactive; Pf growth 48h: 0.66µM

What do the screens show for `O=C(C[C@H]1C/C=C\CCCC(=O)OC[C@H]2CCCN2C1=O)NCCO`?
HCV inh: inconclusive; Vaccinia Venus: inactive; Vaccinia mCherry: inactive

What do the screens show for `O=C(COC(=O)c1cc(S(=O)(=O)N2CCCCC2)ccc1N1CCOCC1)c1ccccc1`?
HCV inh: inactive; Pf growth 96h: inconclusive; Vaccinia Venus: inactive; Vaccinia mCherry: inactive; Pf growth 48h: 8.3µM

Results for COC(=O)c1cccc(NC(=O)c2ccc(OC)c(Cl)c2)c1 ?
HCV inh: inconclusive; Pf growth 96h: inactive; Vaccinia Venus: inactive; NS1 inh: inactive; Vaccinia mCherry: inactive; Pf growth 48h: inactive

What do the screens show for `COc1ccccc1C(CNC(=O)c1ccc(NS(=O)(=O)c2ccc3c(c2)OCCO3)cc1)N(C)C` (configuration not stated)?
HCV inh: inactive; Pf growth 96h: 12µM; Vaccinia Venus: inactive; Vaccinia mCherry: inactive; Pf growth 48h: inconclusive

How did COc1ccc(CN2C3CCCC2CC(NC(=O)Nc2ccccc2C)C3)cc1 (configuration not stated) do in these assays?
HCV inh: inconclusive; Pf growth 96h: inconclusive; NS1 inh: inactive; Pf growth 48h: inconclusive

How did CCOc1ccccc1N(C(=O)c1snc(C(N)=O)c1N)C(C(=O)NC1CCCC1)c1cccs1 (configuration not stated) do in these assays?
HCV inh: inconclusive; Pf growth 96h: inconclusive; Vaccinia Venus: inactive; NS1 inh: inactive; Vaccinia mCherry: inactive; Pf growth 48h: 9.3µM

What do the screens show for `COCCn1c(-c2ccccc2)nc2c(c(=O)c3ccccc3n2C)c1=O`?
HCV inh: inactive; Pf growth 96h: 14.7µM; NS1 inh: inactive; Pf growth 48h: inconclusive

How did CCCCN(C)CCCNC(=O)CN1C(=O)COc2ccc(S(=O)(=O)N3CCC(C)CC3)cc21 do in these assays?
Vaccinia Venus: inactive; Vaccinia mCherry: inactive

Results for Cn1c2ccccc2c(=O)c2c(=O)n(Cc3ccccc3)c(-c3ccc(F)cc3)nc21 ?
HCV inh: inactive; Pf growth 96h: 5.22µM; Vaccinia Venus: inactive; NS1 inh: inactive; Vaccinia mCherry: inactive; Pf growth 48h: inconclusive

Results for Cc1cc(Br)cnc1NC(=S)Nc1ccc(F)cc1F ?
HCV inh: 10µM; Pf growth 96h: inconclusive; Vaccinia Venus: inactive; NS1 inh: inactive; Vaccinia mCherry: inactive; Pf growth 48h: inconclusive

What do the screens show for `CCC12CN3CC(C)(CN(C1)C3c1c[nH]c3ccccc13)C2=O` (configuration not stated)?
Vaccinia Venus: inactive; Vaccinia mCherry: inactive

How did COC(=O)C(NS(=O)(=O)c1cccc(S(=O)(=O)NC(C(=O)OC)c2ccccc2)c1)c1ccccc1 (configuration not stated) do in these assays?
HCV inh: inconclusive; Pf growth 96h: inconclusive; Vaccinia Venus: inactive; NS1 inh: inactive; Vaccinia mCherry: inactive; Pf growth 48h: inactive

How did COc1ccc(-c2cc(C(F)(F)F)c3c(N)c(C(=O)NCCSC)sc3n2)cc1 do in these assays?
HCV inh: inactive; Pf growth 96h: inconclusive; Vaccinia Venus: inactive; NS1 inh: inactive; Vaccinia mCherry: inactive; Pf growth 48h: inactive

How did COc1ccc(C(=O)CNC2=NCCC2)cc1 do in these assays?
HCV inh: inactive; Pf growth 96h: inactive; Vaccinia Venus: inactive; Vaccinia mCherry: inactive; Pf growth 48h: inactive
